# In PubChem BioAssay (NCATS):
# Values without a mark were called inactive. Inconclusive results are not listed. Calls of active or inactive are those of the source. Unless noted, the call rests on the fitted dose curve; in most records, active means well fitted curve in either direction with a large enough effect (not every such curve was filed as active); inconclusive means small, poorly fitted or top-dose-only effect, or another doubt; inactive means flat fitted curve, though single readings scatter.
# Experiments:
# [1] = biological target: Lysosomal acid glucosylceramidase (Homo sapiens) (UniProt P04062); test: Glucocerebrosidase-p2 (AID 348; in the data active means potency below about 10 µM; further: potency means the concentration at half of the fitted maximal effect); conditions: purified GBA, blue fluorogenic substrate, 40 min
# In short: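 Compounds titrated from 0.6 nM upwards against 0.2 nM enzyme in pH 5.9 citric acid/KH2PO4, taurocholate, tween-20; blue fluorogenic substrate 80 uM, 40 min room temperature, stopped and read Ex 365/Em 440 for AC50.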
# [2] = AP1 Signaling Pathway (AID 357); conditions: ME-180 AP-1-bla reporter, EGF-induced, beta-lactamase ratio, 5 h; at 7.69 µM (top of the series) unless noted; further: on the % scale 0 is the no-effect control and ±100 the full control effect
# In short: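 AP-1-bla ME-180 cells with beta-lactamase reporter under AP-1 response element, stimulated with EC50 EGF; compounds titrated, 5 hours at 37 degrees Celsius. CCF4 read at 460/530 nm ratio; positive and negative modulators judged by AC50.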
# [3] = NFAT Signaling Pathway (AID 444); conditions: Jurkat NFAT-bla M1, carbachol, beta-lactamase ratio, 5 h; at 7.69 µM (top of the series) unless noted;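 further: carbachol stimulus at about its EC50 of 1 µM final; on the % scale 0 is the no-effect control and ±100 the full control effect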
# In short: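 Jurkat cells with NFAT-driven β-lactamase reporter and co-expressed M1 receptor, stimulated with carbachol (final 1 uM, ~EC50), compound titration, 5 h at 37 °C. CCF4 loaded 1 h at RT; 460/530 nm ratio gave %activity and AC50.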
# [4] = Stat Signaling Pathway (AID 446); conditions: ME-180 SIE beta-lactamase reporter, IL-6 stimulated, 5 h; at 7.69 µM (top of the series) unless noted;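 further: ME-180 cervical cancer cells given 40 pM IL-6 alongside compound; SIE-controlled beta-lactamase reporter measured as 460/530 nm FRET emission ratio; on the % scale 0 is the no-effect control and ±100 the full control effect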
# In short: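 IL-6/STAT signaling read in ME-180 cells via an SIE beta-lactamase reporter. Stimulus was 40 pM IL-6 (its AC50) for 5 hrs, so both activation and inhibition register.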
# [5] = biological target: Glucocorticoid receptor (Homo sapiens) (UniProt P04150); test: GR-EFC Redistribution (AID 451; calls by dose curve; further: potency means the concentration at half of the fitted maximal effect); conditions: CHO-K1 GR-EFC translocation, beta-gal luminescence, 2 h
# In short: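 CHO-K1 cells expressing nuclear EA and GR-ED fragments of b-gal; compounds titrated up to 46 uM final, 2 h at 37 C. GR nuclear translocation read as complemented b-gal luminescence after 1 h RT detection.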
# [6] = biological target: Mitogen-activated protein kinase 10 (Mus musculus) (UniProt Q61831); test: JNK3 AlphaScreen Assay (AID 530); conditions: JNK3 lysate, c-Jun phosphorylation; series mostly up to 57.1 µM;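 further: kinase came from lysate of stimulated human HepG2 cells; signal reports phosphorylation of biotinylated GST-cJun 1-79 at Ser73 with 10 µM ATP; on the % scale 0 is the no-effect control and ±100 the full control effect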
# In short: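 Pre-activated (IL-1β/TNFα) JNK3 in HepG2 lysates phosphorylates biotin-GST-cJun(1-79), 10 uM ATP; anti-phospho-cJun(Ser73) AlphaScreen read at room temperature, pH 7.6 Tris buffer. Compounds pre-incubated 15 min as titrations.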
# [7] = biological target: 3',5'-cyclic-AMP phosphodiesterase 4B (Homo sapiens) (UniProt Q07343); test: qHTS Assay for Inhibitors of PDE-IV (AID 607; active means well fitted activation curve with a large enough effect in the main read-out, with a control signal flat, not every such curve was filed as active; further: % of control where 0% means no effect); conditions: HEK293 ACTOne CNG channel cells, membrane potential fluorescence; series mostly up to 22.9 µM
# In short: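 Live HEK293 cells with a modified cyclic nucleotide-gated (CNG) channel report intracellular cAMP via membrane-potential dye fluorescence (ex 535/em 590 nm). Endogenous PDE-IV was targeted. Compounds were tested at up to 22.9 uM final; RO 20-1724 100 uM served as control.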
# [8] = Primary qHTS for small molecule stabilizers of the endoplasmic reticulum resident proteome: Secreted ER Calcium Modulated Protein (SERCaMP) assay (AID 1508630; active means well fitted curve in the direction sought with a large enough effect; an effect the other way counts as inactive or inconclusive; further: on the % scale 0 is the no-effect control and ±100 the full control effect); conditions: SH-SY5Y GLuc-SERCaMP (Gaussia luciferase released on ER calcium loss) secretion, thapsigargin, luminescence; series mostly up to 38.4 µM
# In short: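 GLuc-SERCaMP-expressing SH-SY5Y cells, pretreated 16 h with compound, are challenged with thapsigargin to empty ER calcium stores; after 4 h, coelenterazine is added directly to the medium and luminescence is imaged.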
# [9] = biological target: Cytochrome P450 2C9 (Homo sapiens) (UniProt P11712); test: qHTS Assay for Inhibitors and Substrates of Cytochrome P450 2C9 (AID 883; active means well fitted curve in the direction sought with a large enough effect; an effect the other way counts as inactive or inconclusive; further: potency means the concentration at half of the fitted maximal effect; nearly all actives have a fitted effect of over 60% in size); conditions: recombinant CYP2C9, luciferin-H luminescence, 60 min; series mostly up to 57.1 µM
# In short: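 10nM CYP2C9 + 100uM Luciferin-H (=KM), 25mM KPO4; cpd 10 min 37C; NADPH regen, 60 min 37C; stop/detect with P450 Glo-Buffer 20 min; luminescence. Norm. to 57uM sulphaphenazole as full inhibition.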
# [10] = biological target: Cytochrome P450 3A4 (Homo sapiens) (UniProt P08684); test: qHTS Assay for Activators of Cytochrome P450 3A4 (AID 885; active means well fitted curve in the direction sought with a large enough effect; an effect the other way counts as inactive or inconclusive; further: nearly all actives have a fitted effect of over 65% in size; further: potency means the concentration at half of the fitted maximal effect); conditions: recombinant CYP3A4, Luciferin-PPXE luminescence, 60 min; series mostly up to 57.1 µM
# In short: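 Quantitative HTS format: compounds preincubated with 20nM human CYP3A4 and Luciferin-PPXE substrate at KM, reaction started by NADPH regeneration, stopped after 60 min, luciferase luminescence read 20 min later.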
# [11] = biological target: Cytochrome P450 2C19 (Homo sapiens) (UniProt P33261); test: qHTS Assay for Inhibitors and Substrates of Cytochrome P450 2C19 (AID 899; active means well fitted curve in the direction sought with a large enough effect; an effect the other way counts as inactive or inconclusive; further: nearly all actives have a fitted effect of over 60% in size; further: potency means the concentration at half of the fitted maximal effect); conditions: recombinant CYP2C19, luciferin-H EGE luminescence; series mostly up to 57.1 µM
# In short: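 Luminescent read-out of luciferin formed from Luciferin-H EGE (10uM, equal to KM). Enzyme 5nM in 50mM KPO4; compound added, 10 min at 37C, then NADPH regenerating system for 60 min at 37C. Full inhibition defined by 57uM ketoconazole.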
# [12] = biological target: Cytochrome P450 3A4 (Homo sapiens) (UniProt P08684); test: qHTS Assay for Inhibitors and Substrates of Cytochrome P450 3A4 (AID 884; active means well fitted curve in the direction sought with a large enough effect; an effect the other way counts as inactive or inconclusive; further: on the % scale 0 is the no-effect control and ±100 the full control effect; nearly all actives have a fitted effect of over 50% in size); conditions: recombinant CYP3A4, Luciferin-PPXE luminescence; series mostly up to 57.1 µM
# In short: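 20 nM human CYP3A4 with 25 uM Luciferin-PPXE (at KM) in 200 mM KPO4, preincubated 10 min with compound; NADPH regeneration started a 60 min RT reaction. Luciferin detected by luminescence, normalized to 57 uM ketoconazole as full inhibition.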
# [13] = biological target: Glucocorticoid receptor (Homo sapiens) (UniProt P04150); test: GR-GFP Redistribution (AID 450;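 active means compounds whose dose series gives a full or clear partial fitted curve of increased nuclear translocation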; further: potency means the concentration at half of the fitted maximal effect); conditions: U2OS GR-GFP nuclear translocation, laser cytometry, 2 h
# [14] = qHTS Assay for Identification of Small Molecule Agonists for Hypoxia Response Element Signaling Pathway (AID 914; active means well fitted activation curve with a large enough effect in the signal ratio, with a control signal flat, not every such curve was filed as active; the % refers to the signal ratio; further: % of control where 0% means no effect); conditions: ME-180 (cervical carcinoma) HRE-bla reporter, beta-lactamase ratio, CoCl2, 17 h; activation: stronger effect = higher value
# In short: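 HRE-bla ME-180 cells with beta-lactamase reporter under hypoxia response element, compounds with EC50 CoCl2 for 17 hours at 37 C. CCF4 substrate, 460nm/530nm emission ratio gave %Activity; AC50 from titration series.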
# [15] = Confirmation and Secondary Assay for Modulators of Hemoglobin Beta Chain Splicing at IVS2 705 locus (AID 930; active means well fitted curve in the direction sought with a large enough effect; an effect the other way counts as inactive or inconclusive;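 further: HeLa cells stably expressing the EGFP-705 splicing reporter; GFP fluorescence per well restored by corrected splicing of the IVS2-705 intron in EGFP; % of control where 0% means no effect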); conditions: HeLa EGFP-705 splicing reporter, GFP fluorescence, 48 h; series mostly up to 38.3 µM
# In short: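 HeLa cells stably carrying EGFP interrupted by mutant beta-globin intron 2 (IVS2-705) treated 2 days at 37C with compound; 500 nM antisense PNA as control. Correct splicing read as total peak GFP intensity per well by laser-scanning cytometry.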
# [16] = biological target: Ubiquitin carboxyl-terminal hydrolase 1 (Homo sapiens) (UniProt O94782); test: Inhibitors of USP1/UAF1: Pilot qHTS (AID 504865; active means well fitted curve in the direction sought with a large enough effect; an effect the other way counts as inactive or inconclusive; further: potency means the concentration at half of the fitted maximal effect; nearly all actives have a fitted effect of over 35% in size); conditions: purified USP1/UAF1, Ub-rhodamine cleavage fluorescence; series mostly up to 54.9 µM
# In short: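 1nM USP1/UAF1 + cpd, 15 min RT; start w/ Ub-Rho 150nM final; kinetic FL 480/540 nm, 6 reads q60 s. Buffer 50mM HEPES pH 7.8, 0.5mM EDTA, 1mM TCEP, 0.01% Tween-20, 0.1 mg/ml BSA.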
# Cytochrome P450 3A4 (Homo sapiens), sequence (P08684 whole entry, looked up): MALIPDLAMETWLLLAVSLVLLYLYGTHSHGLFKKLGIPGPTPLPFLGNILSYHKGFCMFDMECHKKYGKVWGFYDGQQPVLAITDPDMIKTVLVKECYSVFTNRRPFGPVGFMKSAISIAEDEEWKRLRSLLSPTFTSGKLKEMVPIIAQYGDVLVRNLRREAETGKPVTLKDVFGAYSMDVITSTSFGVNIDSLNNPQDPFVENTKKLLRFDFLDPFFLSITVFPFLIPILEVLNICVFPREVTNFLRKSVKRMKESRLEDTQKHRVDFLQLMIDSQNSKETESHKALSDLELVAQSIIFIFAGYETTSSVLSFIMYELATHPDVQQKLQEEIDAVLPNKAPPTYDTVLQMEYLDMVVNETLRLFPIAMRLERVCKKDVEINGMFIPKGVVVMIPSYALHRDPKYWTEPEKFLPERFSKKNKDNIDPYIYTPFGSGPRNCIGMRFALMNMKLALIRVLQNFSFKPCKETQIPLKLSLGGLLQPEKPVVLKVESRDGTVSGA
# Cytochrome P450 2C19 (Homo sapiens), sequence (P33261 whole entry, looked up): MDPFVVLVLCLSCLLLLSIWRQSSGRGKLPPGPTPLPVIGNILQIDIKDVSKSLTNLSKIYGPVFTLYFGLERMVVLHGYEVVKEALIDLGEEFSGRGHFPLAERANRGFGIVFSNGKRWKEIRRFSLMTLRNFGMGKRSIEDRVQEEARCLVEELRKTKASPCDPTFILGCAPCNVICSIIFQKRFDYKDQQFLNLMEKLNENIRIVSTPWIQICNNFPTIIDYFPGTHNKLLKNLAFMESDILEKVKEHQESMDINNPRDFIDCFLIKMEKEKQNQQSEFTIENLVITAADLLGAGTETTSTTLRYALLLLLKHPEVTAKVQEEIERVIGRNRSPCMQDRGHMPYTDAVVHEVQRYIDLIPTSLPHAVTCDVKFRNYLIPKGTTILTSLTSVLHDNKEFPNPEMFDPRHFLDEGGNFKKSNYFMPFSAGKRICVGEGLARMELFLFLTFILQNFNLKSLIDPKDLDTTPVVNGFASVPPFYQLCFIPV
# 3',5'-cyclic-AMP phosphodiesterase 4B (Homo sapiens), sequence (Q07343 whole entry, looked up): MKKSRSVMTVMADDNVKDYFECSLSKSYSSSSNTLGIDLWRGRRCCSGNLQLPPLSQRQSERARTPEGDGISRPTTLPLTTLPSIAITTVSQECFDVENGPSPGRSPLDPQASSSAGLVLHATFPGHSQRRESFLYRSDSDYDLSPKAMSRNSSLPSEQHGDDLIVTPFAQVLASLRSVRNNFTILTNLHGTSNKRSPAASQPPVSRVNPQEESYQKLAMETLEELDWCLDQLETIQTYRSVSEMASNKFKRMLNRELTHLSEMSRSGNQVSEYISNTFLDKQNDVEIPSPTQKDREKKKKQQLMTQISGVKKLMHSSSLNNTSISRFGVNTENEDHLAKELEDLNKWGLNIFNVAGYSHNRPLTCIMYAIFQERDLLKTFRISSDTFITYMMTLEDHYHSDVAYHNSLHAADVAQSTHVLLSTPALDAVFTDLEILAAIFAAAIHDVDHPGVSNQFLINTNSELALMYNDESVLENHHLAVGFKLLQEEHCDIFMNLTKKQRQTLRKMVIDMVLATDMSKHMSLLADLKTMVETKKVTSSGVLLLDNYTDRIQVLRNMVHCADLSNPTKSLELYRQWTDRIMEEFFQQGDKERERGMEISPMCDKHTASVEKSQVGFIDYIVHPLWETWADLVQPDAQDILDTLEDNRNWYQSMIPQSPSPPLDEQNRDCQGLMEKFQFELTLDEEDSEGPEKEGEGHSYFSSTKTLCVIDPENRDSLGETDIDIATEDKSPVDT
# Lysosomal acid glucosylceramidase (Homo sapiens), sequence (P04062 whole entry, looked up): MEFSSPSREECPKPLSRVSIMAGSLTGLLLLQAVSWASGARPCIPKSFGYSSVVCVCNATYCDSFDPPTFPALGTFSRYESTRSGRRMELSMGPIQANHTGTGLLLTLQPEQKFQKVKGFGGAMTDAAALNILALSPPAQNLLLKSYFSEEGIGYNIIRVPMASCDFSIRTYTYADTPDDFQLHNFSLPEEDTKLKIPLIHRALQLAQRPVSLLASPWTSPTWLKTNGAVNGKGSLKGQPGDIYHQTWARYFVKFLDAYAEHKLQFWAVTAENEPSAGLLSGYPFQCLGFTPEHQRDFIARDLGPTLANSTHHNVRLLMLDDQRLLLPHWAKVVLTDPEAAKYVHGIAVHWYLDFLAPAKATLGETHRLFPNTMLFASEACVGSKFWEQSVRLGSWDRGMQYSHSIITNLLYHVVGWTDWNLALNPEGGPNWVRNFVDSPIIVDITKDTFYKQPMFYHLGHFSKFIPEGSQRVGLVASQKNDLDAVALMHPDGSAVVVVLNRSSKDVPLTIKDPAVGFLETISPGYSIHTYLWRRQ
# Glucocorticoid receptor (Homo sapiens), sequence (P04150 whole entry, looked up, the tested form may be a part): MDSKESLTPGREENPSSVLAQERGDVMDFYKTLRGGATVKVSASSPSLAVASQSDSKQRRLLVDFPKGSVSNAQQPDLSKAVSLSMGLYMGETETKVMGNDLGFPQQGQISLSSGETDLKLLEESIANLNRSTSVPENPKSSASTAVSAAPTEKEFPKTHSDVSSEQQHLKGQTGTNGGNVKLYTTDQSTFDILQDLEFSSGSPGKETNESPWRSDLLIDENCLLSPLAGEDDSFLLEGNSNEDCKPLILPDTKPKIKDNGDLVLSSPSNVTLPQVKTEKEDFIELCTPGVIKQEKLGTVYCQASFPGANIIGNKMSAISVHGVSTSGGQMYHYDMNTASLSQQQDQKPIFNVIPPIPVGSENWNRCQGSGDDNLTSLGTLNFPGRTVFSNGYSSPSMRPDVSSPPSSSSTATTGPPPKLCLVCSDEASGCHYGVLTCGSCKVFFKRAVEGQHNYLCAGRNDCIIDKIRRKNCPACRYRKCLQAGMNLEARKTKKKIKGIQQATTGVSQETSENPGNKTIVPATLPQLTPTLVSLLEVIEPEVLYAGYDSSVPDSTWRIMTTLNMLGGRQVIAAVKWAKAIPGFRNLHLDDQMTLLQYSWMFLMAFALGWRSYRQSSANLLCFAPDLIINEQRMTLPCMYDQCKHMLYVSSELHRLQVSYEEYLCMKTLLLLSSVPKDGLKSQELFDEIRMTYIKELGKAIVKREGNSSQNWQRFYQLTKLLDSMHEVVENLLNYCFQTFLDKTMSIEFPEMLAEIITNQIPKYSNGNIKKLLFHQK
# Ubiquitin carboxyl-terminal hydrolase 1 (Homo sapiens), sequence (O94782 whole entry, looked up): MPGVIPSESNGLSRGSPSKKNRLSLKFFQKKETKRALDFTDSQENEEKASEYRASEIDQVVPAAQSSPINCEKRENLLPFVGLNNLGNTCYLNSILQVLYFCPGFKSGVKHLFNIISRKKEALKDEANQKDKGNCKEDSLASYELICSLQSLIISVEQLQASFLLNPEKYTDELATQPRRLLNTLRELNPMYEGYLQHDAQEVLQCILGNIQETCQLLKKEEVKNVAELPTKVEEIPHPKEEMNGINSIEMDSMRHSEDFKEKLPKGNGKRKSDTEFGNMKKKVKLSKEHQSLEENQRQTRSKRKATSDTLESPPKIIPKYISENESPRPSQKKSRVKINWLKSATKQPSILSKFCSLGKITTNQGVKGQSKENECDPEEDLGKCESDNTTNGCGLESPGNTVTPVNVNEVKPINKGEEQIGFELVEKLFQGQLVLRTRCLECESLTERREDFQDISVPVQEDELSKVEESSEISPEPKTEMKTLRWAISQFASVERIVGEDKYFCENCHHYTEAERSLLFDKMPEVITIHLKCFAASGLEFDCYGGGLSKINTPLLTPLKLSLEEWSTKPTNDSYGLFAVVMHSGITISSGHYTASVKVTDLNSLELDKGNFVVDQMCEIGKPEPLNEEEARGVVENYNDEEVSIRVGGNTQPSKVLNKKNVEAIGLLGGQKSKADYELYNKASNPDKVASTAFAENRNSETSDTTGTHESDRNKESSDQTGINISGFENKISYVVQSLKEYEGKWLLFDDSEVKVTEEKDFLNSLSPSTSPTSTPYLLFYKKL
# Cytochrome P450 2C9 (Homo sapiens), sequence (P11712 whole entry, looked up): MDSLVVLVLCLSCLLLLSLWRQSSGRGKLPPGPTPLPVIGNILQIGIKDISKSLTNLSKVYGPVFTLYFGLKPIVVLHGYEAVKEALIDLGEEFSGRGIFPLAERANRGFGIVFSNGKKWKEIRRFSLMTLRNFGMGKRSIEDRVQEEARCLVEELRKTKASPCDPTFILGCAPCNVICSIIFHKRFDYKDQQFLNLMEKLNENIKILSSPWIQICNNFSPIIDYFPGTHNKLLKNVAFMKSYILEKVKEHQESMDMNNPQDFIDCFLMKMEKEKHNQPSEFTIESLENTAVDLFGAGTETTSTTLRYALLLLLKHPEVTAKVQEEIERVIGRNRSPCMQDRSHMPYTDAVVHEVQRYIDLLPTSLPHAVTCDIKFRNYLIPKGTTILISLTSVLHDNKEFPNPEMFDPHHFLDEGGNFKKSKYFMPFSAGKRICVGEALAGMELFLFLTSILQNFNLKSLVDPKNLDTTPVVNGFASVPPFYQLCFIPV
Structure (SMILES),Potency [1] [µM],"activity change, negative = inhibition [2] [%]","activity change, negative = inhibition [3] [%]","activity, negative = inhibition [4] [%]",Potency [5] [µM],Potency [6],Potency [7],outcome [8],Potency [9],Potency [10],Potency [11],Potency [12],Potency [13] [µM],activation [14] [%],outcome [15],Potency [16]
N#Cc1cccc(NC(=O)N2CC[C@@]3(CCCN(C(=O)c4csnn4)C3)C2)c1,> 11.4,-20.4,10.2,-5.12,> 46,inactive,inactive,inactive,,,,,,,,
O=S(=O)(c1ccccc1)N1CCC2(CCCN(c3ccccc3)C2)CC1,> 11.4,17.4,-15.8,7.82,> 46,inactive,inactive,inactive,1.26 µM (active),inactive,1.58 µM (active),,,,,
O=C(c1csnn1)N1CCC[C@@]2(CCN(c3cccc(-c4ccccc4)c3)C2)C1,> 11.4,-28.1,12.1,6.22,> 46,inactive,inactive,inactive,,,,,,,,
CC(=O)N1CCC2(CC1)CCN(C(=O)Nc1cccc(C#N)c1)CC2,> 11.4,4.49,8.82,3.47,> 46,inactive,inactive,inactive,,,,,,,,
O=C(c1cccc(F)c1)N1CCC2(CC1)CN(c1ccccc1)C2,> 11.4,-0.575,6.14,-1.57,,inactive,inactive,inactive,,7.94 µM (active),,inactive,,,,
O=c1c(CCc2ccccc2)nc2cnc(Nc3ccccc3)nc2n1Cc1cccs1,> 11.4,-26.7,,-23.5,> 46,inactive,inactive,inactive,,,,,> 9.22,,,
Cn1cccc1C(=O)N1CCC2(CCCN(C(=O)Nc3cccc(C#N)c3)C2)CC1,> 11.4,-6.91,,-16.1,> 46,inactive,inactive,inactive,,,,,,,,
O=S(=O)(c1ccccc1)N1CCC2(CCN(c3ccccc3)CC2)CC1,> 11.4,6.91,-1.26,-14.2,> 46,inactive,inactive,inactive,,inactive,,,,,,
O=C(c1cnccn1)N1CCC2(CCCN(c3ccncc3)C2)CC1,> 11.4,-3.01,,-6.12,> 46,inactive,inactive,inactive,,,,,,,,
O=C(Oc1ccccc1)N1CCC[C@@]2(CCN(c3ccccc3)C2)C1,> 11.4,-15.6,,-1.51,> 46,inactive,inactive,inactive,,,,,,,,
O=C(Nc1cccc(F)c1)N1CC2(CCN(C(=O)c3ccncc3)CC2)C1,> 11.4,-11.4,9.26,1.8,> 46,inactive,inactive,inactive,,,inactive,,,,,
CCNc1ncc2nc(-c3cccs3)c(=O)n(-c3ccc(OC)cc3)c2n1,> 11.4,-0.164,-15.9,,> 46,inactive,,inactive,,,,,> 9.22,,,
N#CCCn1c(=O)c(-c2cccs2)nc2cnc(Oc3ccccc3)nc21,> 11.4,9.42,15.6,,> 46,inactive,inactive,inactive,,,,,> 9.22,,,
O=C(c1cccc(F)c1)N1CCC2(CCCN(c3ccccc3)C2)CC1,> 11.4,-4.36,-1.29,-11.8,> 46,inactive,inactive,inactive,,inactive,5.01 µM (active),,,-3.27,,
N#Cc1cccc(NC(=O)N2CC3(CCN(C(=O)c4cnccn4)CC3)C2)c1,> 11.4,-10.3,14.6,,> 46,inactive,inactive,inactive,,,,inactive,,,,
COc1ccc(C(=O)N2CCC3(CCCN(c4ccc(-c5ccccc5)cc4)C3)CC2)cc1,> 11.4,-8.58,,0.229,> 46,inactive,inactive,inactive,,,,,,,,
O=S(=O)(c1ccccc1)N1CCC2(CCCN(Cc3ccccc3)C2)CC1,> 11.4,10.9,,5.57,> 46,inactive,inactive,inactive,,,,,,,,
Cc1cccc(CNc2cc(-c3ccccc3C)ncn2)c1,> 11.4,13.4,,-8.32,> 46,inactive,,inactive,,,,,> 46,16.7,inactive,44.7 µM (active)
